# Compound activity (PubChem BioAssay)
# aSyn UTR inh: 5' untranslated region of α-synuclein, MLPCN primary screen | alpha-synuclein 5'UTR reporter, inhibitor activity | inhibition, % (tested at 7.5 µM) | 300,000 compounds, 0.82% hits | AID 1813; in the data active = inhibition above about 60%;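 also: H4 neuroglioblastoma cells stably carrying SNCA 5'UTR luciferase fusion; 0% = DMSO wells and 100% = positive control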
# Platelet DG rel: modulates dense granule release in human platelets; human platelet-rich plasma, SFLLRN dense granule ATP release, luminescence; inhibition, %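 (compounds screened at 7.5 µM in platelet-rich plasma)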; 300,000 compounds, 0.22% hits;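 active = mean replicate score, as percent of positive control, at or above 50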
# KLF5 inhibitor: kruppel-like factor 5 inhibition. DLD-1 KLF5 promoter-luciferase reporter, luminescence. inhibition, % at 5 µM. 290,000 compounds, 0.23% hits. AID 1700;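 active = inhibition above a per-plate limit of that plate's mean compound inhibition plus 3 SD, cut at about 60% in these data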;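 also: 0% = DMSO wells and 100% = LY294002 at 200 µM; higher means less KLF5 promoter-driven luciferase light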
# Wee1 degr inh: inhibitors of human Wee1 degradation | AID 1321 | HeLa Luc-Wee1K328M stability, luciferase luminescence; 100% = proteasome inhibitor MG132 effect | reporter increase, % at 5 µM | 220,000 compounds, 1.2% hits;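 active = activation above the mean of all tested compounds plus 3 SD, set per screening run, cut at about 8.8% in these data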;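 also: cells exposed to compound for 20 h before luminescence read; 0% = DMSO alone and 100% = MG132 at 30 µM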
# Target sequence (P30291 whole entry K328M): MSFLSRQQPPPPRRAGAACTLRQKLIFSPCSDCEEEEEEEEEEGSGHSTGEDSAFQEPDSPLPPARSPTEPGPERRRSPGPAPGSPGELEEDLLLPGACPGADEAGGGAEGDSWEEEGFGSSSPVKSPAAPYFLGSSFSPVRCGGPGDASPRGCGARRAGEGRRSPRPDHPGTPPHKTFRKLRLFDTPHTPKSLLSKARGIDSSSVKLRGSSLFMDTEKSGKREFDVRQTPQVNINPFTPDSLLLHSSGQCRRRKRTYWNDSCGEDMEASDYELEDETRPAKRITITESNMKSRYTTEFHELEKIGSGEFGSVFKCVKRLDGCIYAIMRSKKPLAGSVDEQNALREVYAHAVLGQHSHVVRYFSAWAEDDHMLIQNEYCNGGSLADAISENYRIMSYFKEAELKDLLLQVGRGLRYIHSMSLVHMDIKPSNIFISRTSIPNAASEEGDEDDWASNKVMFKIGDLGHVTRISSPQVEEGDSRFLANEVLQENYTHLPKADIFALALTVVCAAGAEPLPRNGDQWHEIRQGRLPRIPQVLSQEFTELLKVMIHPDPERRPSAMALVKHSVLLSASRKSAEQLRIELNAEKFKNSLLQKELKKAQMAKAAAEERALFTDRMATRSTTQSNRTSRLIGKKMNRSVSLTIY
# HIF activator: HIF pathway transcriptional activation | activation, % at 7.5 µM (by protocol) | U2OS HRE-luciferase reporter, luminescence; normalized: DMSO 0%, desferrioxamine 100% | 300,000 compounds, 0.32% hits;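 active = mean activation of at least 10% of the iron chelator positive control signal, with at least half of replicates also reaching 10%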
# Numbers without * were called inactive; ? = inconclusive; . = no result shown. An excerpt weighted towards active compounds, which were near 2.1% of everything screened.
SMILES,aSyn UTR inh,Platelet DG rel,KLF5 inhibitor,Wee1 degr inh,HIF activator
C/C(=N\NC(=O)c1ccncc1)c1cccs1,-48,6,-12,0,1
CC1=Nc2ccccc2/C1=C/c1sc(=N)n(-c2nccs2)c1O,63*,-38,-34,0,0
CCCCCCc1cc2cc(C(=O)Nc3ccccc3)c(=O)oc2cc1O,92*,0,-43,-2,.
CC(=O)c1c(C)[nH]c(C(=O)OCCOc2ccccc2)c1C,67*,-1,-63,2,-5
CC(C)N1CCC(N2CCN(CC#Cc3ccccc3)CC2CCO)CC1 (centres undefined),-16,-2,-36,16*,0
CC(C)(C)c1ccc(C(=O)Cn2cnnc2C#N)cc1,-21,-3,-8,.,1
OC1(c2ccc(Cl)cc2)CCN(Cc2cn[nH]c2-c2ccc(F)cc2)CC1,?,17,-13,-1,0
COc1cccc(CNC(=O)c2cc(S(=O)(=O)N3CCOCC3)cn2C)c1,-24,51*,-17,.,0
COc1ccc(NC(=O)c2cc(F)c(F)cc2Cl)cc1Cl,-93,15,-33,9.1*,2
COc1ccc(NC(=O)Cc2ccc(Cl)c(Cl)c2)cn1,-22,1,-16,0,1
O=C(Nc1ccccn1)c1ccc2nc(-c3ccccc3)c(-c3ccccc3)nc2c1,-10,-2,-4,-2,0
CCc1ccc(-c2nc(CSCC(=O)NC3CC3)c(C)o2)cc1,71*,0,42,.,-2
Cc1cc(NC(=O)CCC(=O)N(Cc2cccs2)C(C)(C)C(=O)NC2CCCCC2)no1,-27,-16,-10,.,0
COc1cc2cc(-c3ccc(O)cc3O)nc(C)c2cc1OC,-116,12,10,.,0
O=C(COC(=O)Cn1cnc2ccccc21)Nc1cc2c(cc1Cl)C(=O)c1ccccc1C2=O,-162,-1,-77,11*,5
Cc1ccc(C(=O)c2ccc(O)cc2)cc1C,.,.,-46,-1,.
CCCOc1ccccc1C1C(C(=O)OC)=CN(C(C)C)C=C1C(=O)OC,5,4,-18,-1,0
Cc1ccc(NN2C(=O)C=C(c3ccc(Cl)cc3)C2=O)cc1,-49,57*,-38,-3,0
C=C1CC2C=C(NC(C)=O)CC(C1)C2 (centres undefined),8,-1,-10,9.6*,0
Cc1ccc(S(=O)(=O)N(C)C)cc1-n1c(SCC(=O)Nc2ccc(F)cc2)nc2ccccc2c1=O,4,3,16,0,0
COc1ccc(N(CC(=O)Nc2cccc(SC)c2)S(C)(=O)=O)cc1,-51,-1,-14,9.2*,1
O=C(C1CCCN(Cc2ccccc2F)C1)N1CCCCC1 (centres undefined),-4,-2,-26,.,1
COc1cc(CCNC(=O)CCCn2c(=O)c3cccn3c3cccnc32)cc(OC)c1OC,25,-1,-8,.,-1
COc1ccccc1CN(C(=O)CNC(=O)c1ccco1)C(C(=O)NCC1CCCO1)c1ccc(OC)c(OC)c1 (centres undefined),-20,7,-9,.,-2
N#CC(C#N)=C1NC(N)=C(C#N)C(c2ccccc2)=C1C#N,19,-3,-46,.,-1
SMILES,aSyn UTR inh,Platelet DG rel,KLF5 inhibitor,Wee1 degr inh,HIF activator
CCCNC(=O)c1cc(-c2ccco2)on1,-335,1,-65,1,16*
Cc1ccc(-n2nc(C)c3c(C)c(CCC(=O)Nc4ccc(CN5CCCC5)cc4)c(C)nc32)cc1,104*,2,-34,-4,0
CC(CNS(=O)(=O)c1ccc2c(c1)NC(=O)CCS2)c1ccccc1 (centres undefined),18,-3,-13,.,0
S=C(NCc1ccccc1)NCc1ccc2c(c1)OCO2,18,-6,-8,8.9*,0
Cc1cc(S(=O)(=O)ON2C(=O)c3ccccc3C2=O)ccc1F,-29,?,-3,.,37*
COc1ccc(CCNC(=O)c2cc([N+](=O)[O-])ccc2N2CCOCC2)cc1,-19,3,.,.,0
COCCNC(=O)C(C)N(c1ccc(OC)cc1)S(C)(=O)=O (centres undefined),22,3,-5,10*,0
CC(C)c1cc(C(C)C)c(S(=O)(=O)N2c3ccccc3[C@]3(Br)C[C@H]4C(=O)N[C@@H](Cc5ccccc5)C(=O)N4[C@H]23)c(C(C)C)c1,65*,10,.,.,0
CC(=O)c1c(C)[nH]c(C(=O)COC(=O)CCCOc2ccccc2)c1C,21,22,-14,2,0
COc1ccccc1-c1cc(C(F)(F)F)nc(S(C)(=O)=O)n1,-27,4,5,3,16*
O=C(N/N=C/c1sc2ccccc2c1O)c1ccccc1,82*,22,-18,6,5
O=C(Nc1cccc(F)c1)C1CCN(C(=O)Cc2ccccc2)CC1,-3,51*,-22,-3,0
Cc1ccc2c(c1)Cc1nc3ccccc3nc1-2,71*,27,-21,2,-5
COC(=O)N/N=C/c1cc(Br)ccc1O,-19,6,-21,3,0
O=C(Nc1ccccc1N1CCN(C(=O)c2ccccc2)CC1)c1cccc(Cl)c1,19,2,-4,9.2*,0
Cc1ccn2c(Nc3ccccc3)c(-c3ccccn3)nc2c1,54,-6,-38,3,9
C(=C\c1ccco1)/C=N/n1cnnc1,14,.,1,9.7*,-1
COc1ccccc1N=c1oc2cc(O)ccc2cc1C(N)=O,-74,57*,-57,-3,0
CCOC(=O)C1=C(C)NC(=O)NC1,7,60*,-14,-3,-1
O=S(=O)(c1ccc(Cl)cc1)N1CCN(Cc2c[nH]c3ccccc23)CC1,17,3,-32,-3,1
CCOc1cc(/C=N/Nc2cc(C)nc(-n3nc(C)cc3C)n2)ccc1O,68*,1,4,-2,0
COc1ccc(Oc2nc(-c3ccccn3)ncc2OC)cc1,2,7,-29,1,0
CCCc1ccc(-c2ccc(F)c(N)c2)nc1,99*,?,-13,-2,-2
C/C(=N\NC(=O)c1c(C)nc2ccccn12)c1ccccc1F,-20,-7,-34,.,0
Cn1nccc1C(=O)Nc1ccc2c(c1)OCO2,-115,31,-82,.,3
COc1ccc(/C=N/Nc2nccnc2Cl)cc1,-52,82*,-50,0,2
Cc1ccc(CN2CCC(CNC(=O)c3ccc(NC(=O)C4=CSCCO4)cc3)CC2)cc1,6,0,-3,.,0
Clc1ccc(CSc2ccc(-c3ccccn3)nn2)cc1,-132,-1,4,-1,24*
CCN(CC)CCCCNc1ncc2cc(-c3cc(OC)cc(OC)c3)c(NC(=O)NC(C)(C)C)nc2n1,59,0,-42,.,-1
C#CCOCCOCCOCCNc1nc(N2CCN(C(=O)CCCCCCCCCCNC(=O)[C@H](CO)n3cc(CCCSC)nn3)CC2)nc(N2CCN(C(=O)CCCCCCCCCCNC(=O)[C@H](CCCCN)n3cc(C[C@@H](C)CC)nn3)CC2)n1,110*,-7,.,.,-7
